# Among all 410,000 compounds or so, about 2,000 (0.49%) were called active. Entries that show only a call come without a potency. Roughly 8% stayed inconclusive and do not appear here. Calls follow the shape of the full dose curve; tested in HEK293 reporter line. The full list was thinned out, with actives kept by preference.
# Assay: qHTS Assay for Foot and Mouth Disease Virus Antivirals: Primary Screen against the MLPCN compound library; also: nearly all actives have a fitted effect of over 55% in size
# Conditions: FMDV antiviral cell-based qHTS; series mostly up to 57.9 µM
# Potency is read from the fitted curve at half-maximal effect.
row,SMILES,Potency
1,O=C(NCc1ccc(F)cc1)C(=O)NCC(c1cccs1)S(=O)(=O)c1cccs1 (stereo unspecified),inactive
2,COc1ccc(-c2nc(NC(=O)c3c(C)noc3C)sc2C)cc1,inactive
3,COc1ccc(N2CCN(C(=O)CN3CCSc4ccccc43)CC2)cc1,inactive
4,Cc1ccc(S(=O)(=O)N(C)CCCC(=O)Nc2ccncc2)cc1,inactive
5,CCc1cc(C(=O)N2CCCC(C(=O)c3ccc(Cl)cc3)C2)no1 (stereo unspecified),inactive
6,CC(C)(C)OC(=O)C[C@@H]1C/C=C\C[C@@H](CC(=O)N[C@@H](CO)Cc2ccccc2)C(=O)NC[C@@H](c2ccccc2)OC1=O,inactive
7,COc1ccc(NC(=O)c2c(NC(=O)c3ccc(Br)cc3)sc3c2CCCC3)cc1,inactive
8,Nc1cccc2c1C(=O)N(CCOc1ccccc1F)C2=O,15.8 µM (active)
9,CCN(CC)S(=O)(=O)c1cccc(NC(=O)COC(=O)c2cncc(Br)c2)c1,inactive
10,N#C/C(=C\c1ccc(OCc2ccc(C(=O)O)cc2)cc1)C(=O)N1CCOCC1,10 µM (active)
11,COc1ccc(NC(=O)Nc2c(O)ccc3ccccc23)cc1,inactive
12,CC(=O)NC12CC3CC(C1)CC(C(=O)Oc1ccc(N(C)S(=O)(=O)c4cc(C)ccc4C)cc1)(C3)C2,inactive
13,CC(C)C(OC(=O)c1cccc(S(=O)(=O)NCC(F)(F)F)c1)C(=O)NC(N)=O (stereo unspecified),inactive
14,COc1ccc(/C=N/NC(=O)c2nonc2C)cc1,11.2 µM (active)
15,Cc1nn2c(-c3cccc(NC(=O)CSc4nc5ccccc5o4)c3)nnc2c2ccccc12,inactive
16,CC(C)c1ccc(NC(=O)c2cc(S(=O)(=O)N(C)C3CCCCC3)ccc2F)cc1,inactive
17,Cc1cc(-c2nc3ccccc3s2)ccc1N,7.94 µM (active)
18,COc1cc(NC(=O)c2noc3c2CCc2ccccc2-3)cc(OC)c1OC,inactive
19,Cc1cccc(-n2c(O)c(C=Nc3ccccc3)c3ccccc3c2=O)n1,inactive
20,CCOC(=O)CNC(=O)CSc1nnc(NC(=O)c2ccc(C)cc2)s1,12.6 µM (active)
21,C=CCN(c1ccc(C(=O)Nc2cccc(C)c2)cc1)S(C)(=O)=O,inactive
22,COc1cccc(/C=N/NC(N)=S)c1OCc1cccc(Cl)c1,22.4 µM (active)
23,Nc1ccc(-c2ccc(N)cc2C(F)(F)F)c(C(F)(F)F)c1,inactive
24,CCOc1ccccc1C(=O)NC(C(=O)N(C)Cc1ccc2c(c1)OCO2)C(C)C (stereo unspecified),inactive

row,SMILES,Potency
1,COc1ccc(Nc2nc(N)nc(CN3CCN(c4ccccn4)CC3)n2)cc1,inactive
2,Nc1nonc1-n1nnc(C(=O)N/N=C/c2ccc(O)cc2)c1COc1ccc(F)cc1,inactive
3,O=C(NC1CCC(=O)N(CCOc2ccccc2)CC1)OCc1ccccc1 (stereo unspecified),inactive
4,Cc1cc(C)c(C(N)=O)c(SCC(=O)c2cc(C)c(C)cc2C)n1,inactive
5,COc1ccccc1CC1(C)C(=O)Nc2ccc(OC(F)(F)F)cc21 (stereo unspecified),inactive
6,CCCC(=O)Nc1cccc(NC(=O)c2cccc([N+](=O)[O-])c2C)c1,inactive
7,CN1CCN(c2ncnc3c2[nH]c2ccc(F)cc23)CC1,inactive
8,COc1cccc(-n2c(=O)c3c(C)c(C(=O)N(C)C)sc3n(Cc3ccc(F)cc3Cl)c2=O)c1,inactive
9,COc1ccc(/C=N/NC(=S)Nc2cc(S(=O)(=O)N3CCOCC3)ccc2N2CCOCC2)cc1O,inactive
10,O=c1[nH]c(SCc2ccccc2Cl)nc2c1cnn2-c1ccccc1,inactive
11,CS(=O)(=O)c1ccc(C(=O)OCC(=O)NCc2cccs2)cc1[N+](=O)[O-],25.1 µM (active)
12,CSc1nc2ccccc2n1C(=O)NC1CCCCC1,inactive
13,COc1cccc2cc(C(=O)Nc3cccc(C)n3)c(=O)oc12,8.91 µM (active)
14,Cc1ccccc1C(c1c(C)n(C)n(-c2ccccc2)c1=O)c1c(C)n(C)n(-c2ccccc2)c1=O,inactive
15,NC(=O)c1cccn(Cc2ccc(C(F)(F)F)cc2)c1=O,inactive
16,CCCCn1nc2cc(C(=O)NCC34CC5CC(CC(C5)C3)C4)ccc2c1OC,inactive
17,CC(=O)c1sc(NC(=O)C2COc3ccccc3O2)nc1C (stereo unspecified),11.2 µM (active)
18,COc1ccc(/C=C/C(=O)Nc2ccccc2)cc1S(=O)(=O)N1CCOCC1,12.6 µM (active)
19,O=c1c2ccccc2sc2ccc(C#CC3(O)CCCCC3)cc12,inactive
20,CCCC(=O)N1CCN(c2nc(CC(C)C)c3c(c2C#N)CCC3)CC1,inactive
21,COc1cc(/C=C(\C#N)c2ccccn2)ccc1OCC(=O)Nc1cccc(C(F)(F)F)c1,inactive
22,COc1cccc(/C=N/Nc2ncnc(N)c2[N+](=O)[O-])c1OC,7.94 µM (active)
23,COc1cccc(N2C(=O)C3C(C2=O)C3(c2ccccc2)c2ccccc2)c1 (stereo unspecified),14.1 µM (active)
24,CC(=O)c1ccc(NC(=O)c2ccc(-c3nc(CSc4ccccc4)c(C)o3)cc2)cc1,inactive

row,SMILES,Potency
1,CCOC(=O)c1sc2ccc(S(=O)(=O)N3CCCCC3)cc2c1N,17.8 µM (active)
2,CCn1c(=O)c(C(=O)NCc2ccc(OC)c(OC)c2)c(O)c2ccccc21,inactive
3,COc1ccc(C(=O)Nc2ccc(N3CCN(C(=O)c4ccccc4C)CC3)cc2)cc1,inactive
4,CC1(c2nnc(-c3ccncc3)o2)CC(c2ccc([N+](=O)[O-])cc2)=NO1 (stereo unspecified),inactive
5,COc1ccc(C(=O)NCC(=O)N2CCN(C(=O)c3ccco3)CC2)cc1[N+](=O)[O-],inactive
6,COc1ccc(C(=O)Nc2nc3ccccc3s2)c(OC)c1,inactive
7,Cc1cc[n+](CC(=O)c2ccc(NC(=O)c3ccccc3)cc2)c2ccccc12,inactive
8,CCc1nc(SCc2cccnc2)c2c(=O)n(C)c(=O)n(C)c2n1,inactive
9,Cc1nc(SCC(=O)Nc2nc3ccccc3s2)c(C#N)c(C)c1C,inactive
10,CN(c1ccccc1)S(=O)(=O)c1ccc(C(=O)NCCc2ccc(F)cc2)cc1,inactive
11,COc1ccc2c(c1OC)C(=O)N1c3ccccc3C(=O)N(c3ccccc3F)C21 (stereo unspecified),inactive
12,Cc1ccccc1-c1ccnc2c(-c3ccc(F)cc3)c(C)nn12,28.2 µM (active)
13,CC1(Cc2ccc(C(F)(F)F)o2)C(=O)Nc2cc(-c3ccc(F)cc3F)ccc21 (stereo unspecified),inactive
14,CCCNC(=O)c1ccc(-c2nc3ccccc3s2)s1,14.1 µM (active)
15,COC(CNC(=O)C1CCN(S(=O)(=O)c2cccc3nsnc23)CC1)OC,inactive
16,C[C@H]1CN([C@@H](C)CO)C(=O)c2cc(NC(=O)C3CCCCC3)ccc2O[C@H]1CN(C)Cc1ccc(-c2ccccc2)cc1,inactive
17,COc1ccc(NS(=O)(=O)c2cc(NC(=O)c3ccc(=O)[nH]c3)ccc2N2CCOCC2)cc1,inactive
18,O=C(c1cc(-c2ccc(Cl)cc2Cl)on1)N1CCCC1,12.6 µM (active)
19,CCOc1ncccc1C(=O)Nc1cc(S(=O)(=O)N(CC)CC)ccc1N1CCOCC1,inactive
20,Cc1cc(OCCOc2cccc3cccnc23)cc(C)c1Cl,inactive
21,CC(=O)c1cccc(NC(=O)CN2CCc3cc4c(cc3C2C)OCCCO4)c1 (stereo unspecified),inactive
22,CC(C(=O)Nc1ccccc1-c1ccccc1)N(C)Cc1nc2ccccc2c(=O)[nH]1 (stereo unspecified),inactive
23,CC(=O)N1CC=C2C(C#N)=C(N)C(C#N)(C#N)C(CCc3ccccc3)C2C1 (stereo unspecified),inactive
24,CCCc1nn2cc(-c3ccc(C)c(C)c3)nc2s1,14.1 µM (active)

row,SMILES,Potency
1,O=Cc1cc(Cl)ccc1OCCN1CCC(Cc2ccccc2)CC1,inactive
2,COc1ccc(-c2nsc3c(N4CCCC4)ncnc23)cc1,22.4 µM (active)
3,CC(C)[C@@H](C(=O)N1CCN(Cc2ccc3c(c2)OCO3)CC1)n1nnc2ccccc2c1=O,inactive
4,COc1ccccc1NC(=O)C1=C(C)NC(SCC(=O)c2ccccc2)=C(C#N)C1c1ccco1 (stereo unspecified),inactive
5,Cc1cc(C(=O)Nc2nc(C)c(C(=O)N(C)C)s2)ccc1[N+](=O)[O-],15.8 µM (active)
6,Cc1ccc2c(c1)-c1c(cnn1CC(=O)N(Cc1ccco1)C1CCCCC1)CO2,inactive
7,COc1cc(/C=C2\SC(=O)N(c3cccc(Cl)c3)C2=O)cc([N+](=O)[O-])c1O,inactive
8,CCCCCc1nnc(NC(=O)c2cccc(S(=O)(=O)N3CCOCC3)c2)s1,inactive
9,O=C(NC(c1ccccc1)c1ccccc1)c1ccc(S(=O)(=O)C(F)F)cc1,inactive
10,COc1cc2[nH]c(=S)nc(NC3CCCCCC3)c2cc1OC,inactive
11,CC(C)(C)OC(=O)CNC(=O)c1[nH]cnc1C(=O)N[C@@H](CCCCNC(=O)OC(C)(C)C)C(=O)OC(C)(C)C,inactive
12,CCCCCn1nc(C(=O)OCC(=O)c2c(N)n(C)c(=O)n(C)c2=O)c2ccccc2c1=O,inactive
13,Cc1ccc(CC2CC(=O)N(Cc3ccco3)C2=O)cc1 (stereo unspecified),inactive
14,CCCn1nc(C(=O)Nc2nc(-c3ccccn3)cs2)c2ccccc2c1=O,inactive
15,N#Cc1ccccc1Sc1ccccc1C(=O)OCC(=O)NC12CC3CC(CC(C3)C1)C2,inactive
16,CCN1CCN(C(=O)c2ccc(NS(=O)(=O)c3ccccc3)cc2)CC1,inactive
17,Cc1nc(-c2cccc(NC(=O)c3ccc(Cl)c(S(=O)(=O)N4CCCC4)c3)c2)cs1,inactive
18,CC(C)(C)OC(=O)N1CCCC(C(=O)Nc2cccc(C(=O)NCc3ccccc3)c2)C1 (stereo unspecified),inactive
19,O=C1Nc2ccc(Br)cc2/C1=C/C(=O)c1ccccc1,inactive
20,O=C(CN1CCN(c2ccccn2)CC1)Nc1cccc(C(F)(F)F)c1,inactive
21,Cc1cccc(C(=O)O)c1NC(=O)c1ccc(F)cc1,inactive
22,COc1cccc2cc(-c3nc(-c4ccccc4F)no3)c(=O)oc12,inactive
23,C=C(C(=O)c1ccccc1)C(c1ccccc1)C(C)C(=O)c1ccccc1 (stereo unspecified),inactive
24,CCNc1nc2c(c(=O)n(Cc3ccccc3)c(=O)n2C)n1Cc1ccccc1,inactive

row,SMILES,Potency
1,COc1cccc2sc(N3CCN(c4nc5ccccc5s4)CC3)nc12,inactive
2,CCn1nc(-c2ccccc2)c2nc3ccccc3nc21,inactive
3,Cc1ccc2nc(-c3ccc(NC(=O)COC(=O)c4ccco4)cc3)sc2c1,12.6 µM (active)
4,CN(C)c1ccc(N/C=C/C(=O)c2ccco2)cc1,8.91 µM (active)
5,Cc1occc1C(=O)NC1CCCN(Cc2ccc(Cl)cc2)C1 (stereo unspecified),inactive
6,Cc1ccccc1Nc1sc(C(=O)c2ccccc2)c(N)c1S(C)(=O)=O,inactive
7,O=C(CCCCCN1C(=O)c2ccccc2C1=O)Nc1cccc(O)c1,inactive
8,COc1ccc(C)cc1NC(=O)CN(C)S(=O)(=O)c1cc(C)ccc1OC,inactive
9,Cc1ccc(C(=O)Cn2c(=N)n(N)c3ccccc32)cc1,inactive
10,Cc1ccc2[nH]c(CSc3nnc(NC(=O)c4ccccc4F)s3)cc(=O)c2c1,inactive
11,CC1CC(=O)N(c2ccc(NCCc3ccc(O)cc3)c([N+](=O)[O-])c2)C1=O (stereo unspecified),25.1 µM (active)
12,Cc1noc(C)c1COc1ccc(C(=O)N2CCN(c3ccccn3)CC2)cc1,inactive
13,COc1ccc(CCNc2nc(-c3ccc(OC)c(OC)c3)cc(C(F)(F)F)n2)cc1OC,inactive
14,O=C(CCS(=O)(=O)c1ccc(Br)cc1)N1CCN(c2ccccc2F)CC1,inactive
15,CSCCC(c1nnnn1C1CCCCC1)N1CCC(n2c(=O)[nH]c3ccccc32)CC1 (stereo unspecified),inactive
16,Cc1nc(SCC(=O)NCCc2ccccc2)nc(C)c1C,inactive
17,CC(=O)c1ccc(N2CCN(C(=O)CCCCn3c(=O)[nH]c4ccsc4c3=O)CC2)cc1,inactive
18,CCC1(c2ccc(F)cc2)NC(=O)N(CC(=O)Nc2cc(S(=O)(=O)N(C)C)ccc2Cl)C1=O (stereo unspecified),inactive
19,O=C(NCCc1nc(-c2ccc(F)cc2)no1)c1ccc(F)cc1,inactive
20,Cc1ccc2nc(/C(C#N)=C/c3ccc(-c4cccc(Cl)c4)o3)[nH]c2c1,inactive

# — PubChem BioAssay AID1347131 (National Center for Advancing Translational Sciences (NCATS), 2019)
